Results as given in PubChem BioAssay AID1159580 (chemical genetic matrix, 2015).
Among all 5,500 compounds or so, about 2,000 (36%) were called active. About 18% were inconclusive and are not listed. Cut-off read from the data, not from the text of the source: active = normalized growth mostly below about 0.91 (no sharp cut-off); inconclusive = no clear call, values can overlap the other calls; inactive = mostly above about 0.92. The list shows a part of the results.

Experiment: chemical genetic growth profiling, strain panel (AID 1159580);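 note: tested at 20 µM; growth read once vehicle control cultures reached saturation at 30 °C; 1 = growth at the plate median or of vehicle wells; lower values mean less growth of the strain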
Settings: S. cerevisiae deletion strains, growth OD
[1] = locus YAL040C, strain CLN3, hits give low values
[2] = locus YCL061C, strain MRC1 (second series), hits give low values
[3] = locus YER002W, strain NOP16, hits give low values
[4] = locus YGR229C, strain SMI1, hits give low values
[5] = locus YNL175C, strain NOP13, hits give low values
[6] = locus YNL197C, strain WHI3, hits give low values
[7] = locus YNL224C, strain SQS1, hits give low values
[8] = locus YOR083W, strain WHI5 (second series), hits give low values
[9] = locus YPL055C, strain LGE1, hits give low values

Measured: normalized growth

CC(=O)OCC1=C(C(=O)O)N2C(=O)C(NC(=O)CSc3ccncc3)C2SC1 (stereo not given)
inactive: [1] 0.974 | [2] 0.991 | [3] 1.02 | [4] 0.99 | locus YMR263W, strain SAP30, hits give low values 0.974 | [5] 1 | [6] 1 | [7] 1 | [8] 1.02 | [9] 1.01

CC1=C(CC(=O)O)c2cc(F)ccc2/C1=C\c1ccc(S(C)(=O)=O)cc1
inactive: locus YAL013W, strain DEP1, hits give low values 1.02 | [1] 0.996 | [2] 0.99 | locus YDR150W, strain NUM1, hits give low values 0.989 | locus YDR363W, strain ESC2, hits give low values 1.02 | [3] 1 | [4] 1.04 | locus YMR307W, strain GAS1, hits give low values 0.946 | locus YNL153C, strain GIM3, hits give low values 0.982 | [5] 0.98 | [6] 0.979 | [7] 0.99 | locus YNL322C, strain KRE1, hits give low values 1 | [8] 0.973 | [9] 1.05
